In the supplement of paper PMC12024529:

What follows are molecules tested on HEK293 WT BDD-FVIII-Gluc (assay: secreted FVIII-Gluc luciferase Z-score vs DMSO control; higher = more FVIII-Gluc secretion). Conditions: 5 µM.
Experimental: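 Natural plant-compound library (480 compounds, ST catalogue IDs) screened on HEK293 cells stably expressing WT BDD-FVIII-Gaussia luciferase fusion at 5 µM. Secreted Gluc activity in the medium is given as a Z-score relative to DMSO controls.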

Compared with `CC[C@@H]1[C@H]2CCCCN3[C@H]2[C@H](C[C@H]3[C@@H]2C[C@H](C)C(=O)O2)[C@@H]2[C@H]1OC(=O)[C@H]2C`, `CC(=O)OC1CCC2(C)C(=CCC3C2CC[C@]2(C)C(C(C)=O)CCC32)C1` (stereo partly drawn) is higher in “secreted FVIII-Gluc luciferase Z-score” value: -0.0302 for the first, 0.0308 for the second.

First: C=C1CC23C[C@@]1(O)CCC2C12C=CC(O)C(C)(C(=O)O1)C2[C@@H]3C(=O)O (stereo partly drawn)
Second: NC(=O)C1CCCN1C(=O)C(Cc1cnc[nH]1)NC(=O)C1CCC(=O)N1 (stereo not drawn)
The “secreted FVIII-Gluc luciferase Z-score” value of the first is lower: -0.216 for the first, 0.443 for the second.

Compared with `COc1ccc(-c2coc3cc(OC4OC(CO)C(O)C(O)C4O)cc(O)c3c2=O)cc1` (stereo not drawn), `COc1ccc(-c2coc3cc(O)cc(O)c3c2=O)cc1` is higher in “secreted FVIII-Gluc luciferase Z-score” value: -0.0597 for the first, 0.185 for the second.

Going from `OCc1ccccc1O[C@@H]1O[C@H](CO)[C@@H](O)[C@H](O)[C@H]1O` to `OC[C@H]1O[C@@H](n2cnc3c(NCc4ccco4)ncnc32)[C@H](O)[C@@H]1O`, the “secreted FVIII-Gluc luciferase Z-score” value falls from 0.752 to -1.03.

Going from `COc1ccc2c(c1OC)C(=O)O[C@@H]2[C@H]1c2c(cc3c(c2OC)OCO3)CCN1C` to `C=C(CO)C1Cc2c(ccc3c2OC2COc4cc(OC)c(OC)cc4C2C3=O)O1` (stereo not drawn), the “secreted FVIII-Gluc luciferase Z-score” value falls from -0.0362 to -1.91.

Going from `O=C(O)C(=O)Cc1ccccc1` to `C[C@H](C(=O)O)c1cccc(C(=O)c2ccccc2)c1`, the “secreted FVIII-Gluc luciferase Z-score” value falls from 0.46 to 0.342.

Compared with `Cn1cnc2c1c(=O)[nH]c(=O)n2C`, `CC(=O)Nc1nc2nc[nH]c2c(=O)[nH]1` is lower in “secreted FVIII-Gluc luciferase Z-score” value: 0.889 for the first, 0.475 for the second.

First: COc1ccc(-c2coc3cc(O)ccc3c2=O)cc1
Second: COc1ccc(-c2coc3ccc(OC4OC(COC(C)=O)C(OC(C)=O)C(OC(C)=O)C4OC(C)=O)c(OC(C)=O)c3c2=O)cc1 (stereo not drawn)
The “secreted FVIII-Gluc luciferase Z-score” value of the first is higher: 0.632 for the first, -0.543 for the second.

First: C/C(=C\CNc1ncnc2c1ncn2C1OC(CO)C(O)C1O)CO (stereo not drawn)
Second: NC(Cc1cnc[nH]1)C(=O)O (stereo not drawn)
The “secreted FVIII-Gluc luciferase Z-score” value of the first is lower: -0.332 for the first, 0.443 for the second.
